NOD2-RIPK2 inh – NOD2-RIPK2 protein interaction inhibition; CHO BLA complementation NOD2-RIPK2, CCF4 ratio; inhibition, % at 4.98 µM; hit rate 0.38% among 360,000; in the data active = inhibition above about 21%;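 note: 0% = vehicle only and 100% = reference blocker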
TLR4-MyD88 BLA – TLR4-MyD88 interaction inhibition in cells; O00206+Q99836; HeLa CL3-4 TLR4/MyD88 BLA complementation, FRET ratio; inhibition, % at 8.4 µM; hit rate 0.18% among 200,000; AID 861; in the data active = inhibition above about 25%;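 note: 0% = vehicle and 100% = reference inhibitor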
GRK2 inh – blocks RNA aptamer binding to human GRK2; hit rate 0.59% among 330,000; AID 488847; inhibition of aptamer binding, % at 10 µM; bead flow cytometry, FAM-aptamer displacement from GRK2; P25098;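 active = inhibition of aptamer binding above 40%, roughly 3 SD of noise, on plates passing a quality check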;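 note: median bead fluorescence of bound FAM aptamer so fluorescent compounds give negative values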
Target sequence (P25098 whole entry, looked up): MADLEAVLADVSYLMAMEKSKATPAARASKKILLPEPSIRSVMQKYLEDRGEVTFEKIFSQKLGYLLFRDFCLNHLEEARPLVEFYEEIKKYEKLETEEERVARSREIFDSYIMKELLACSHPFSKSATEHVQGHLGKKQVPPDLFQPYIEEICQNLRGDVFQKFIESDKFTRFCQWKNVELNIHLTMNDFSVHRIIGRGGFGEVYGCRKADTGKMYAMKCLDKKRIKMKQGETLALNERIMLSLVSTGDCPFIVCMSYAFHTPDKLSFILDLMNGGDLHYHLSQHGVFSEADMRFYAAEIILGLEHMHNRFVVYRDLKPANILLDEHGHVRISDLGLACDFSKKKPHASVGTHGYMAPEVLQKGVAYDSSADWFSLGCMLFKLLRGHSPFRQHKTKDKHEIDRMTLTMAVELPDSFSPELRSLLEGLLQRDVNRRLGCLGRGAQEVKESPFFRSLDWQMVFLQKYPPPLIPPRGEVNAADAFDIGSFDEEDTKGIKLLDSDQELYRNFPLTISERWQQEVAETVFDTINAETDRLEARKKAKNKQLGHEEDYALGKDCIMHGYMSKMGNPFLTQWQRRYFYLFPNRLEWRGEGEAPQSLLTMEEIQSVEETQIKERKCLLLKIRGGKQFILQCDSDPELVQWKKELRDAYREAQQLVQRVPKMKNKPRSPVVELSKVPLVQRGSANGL
TMEM16A act – mouse TMEM16A channel activation, primary screen | HEK293 TMEM16A/YFP-H148Q/I152L, iodide quench fluorescence; stronger effect = lower value | B-score at 10 µM | hit rate 0.3% among 340,000;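 active = fluorescence-ratio B-score plate-corrected deviation score at least 3 library SD below zero, with starting fluorescence score within 5 deviations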;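 note: channel opened by trigger with iodide after compound preincubation; score built on the fluorescence ratio of max minus min over baseline; more negative score means more quench and so TMEM16A activation or potentiation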
ANO1 block – blocks the mouse calcium-activated chloride channel TMEM16A; Q8BHY3; HEK293 TMEM16A/YFP iodide influx fluorescence, ionomycin; normalized B-score (activity score, 25-100; higher = stronger inhibition) at 10 µM; hit rate 1.2% among 310,000; AID 588511;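 active = ratio plate-corrected score three or more library SD toward inhibition, starting fluorescence score within five deviations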;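 note: score derived from kinetic fluorescence span divided by baseline fluorescence per well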
TLR9-MyD88 block – TLR9-MyD88 interaction inhibition | Q9NR96+Q99836 | CHO BLA complementation TLR9-MyD88, CCF4 FRET ratio | inhibition, % at 4.98 µM | hit rate 0.21% among 340,000;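 active = inhibition above the mean over all tested compounds plus 3 SD, cut at about 21% in these data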;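 note: 0% = DMSO only wells and 100% = clavulanate BLA inhibitor control wells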
* = called active by the depositor. A selection: hits, their analogues and other compounds. The true share with any hit is near 2.2%.

For COc1ccc(C2CCCN2C(=O)Nc2ccc(Cl)cc2)cc1OC (stereo unspecified) the results were NOD2-RIPK2 inh 8.3, TLR4-MyD88 BLA -4.7, GRK2 inh 3.0, TMEM16A act inactive, ANO1 block inactive and TLR9-MyD88 block -1.3.
Screening COc1cccc(CNC(=O)[C@@H]2CCCN2C(=O)[C@H]2CCCCN2S(=O)(=O)c2ccc(OC)c(C)c2)c1 returned NOD2-RIPK2 inh -11.3.
COc1ccc(CNC(=O)C[C@@H]2C=C[C@@H](NS(=O)(=O)c3cccc(OC)c3)[C@@H](CO)O2)cc1 was read as NOD2-RIPK2 inh -4.4.
`CCOc1ccc(NC(=O)c2cccc(-n3cccc3)c2)cc1S(=O)(=O)N1CCOCC1` gave NOD2-RIPK2 inh -6.2, GRK2 inh 43.0* and TLR9-MyD88 block -9.3.
`OC1(c2cccc(C(F)(F)F)c2)CCN(c2ncnc3c2[nH]c2ccccc23)CC1` gave NOD2-RIPK2 inh 6.8, TLR4-MyD88 BLA 18.9, GRK2 inh 1.0, TMEM16A act inactive, ANO1 block 100* and TLR9-MyD88 block -9.6.
For CCN(CC)c1ccc2c(Cl)cc(=O)oc2c1 the results were TLR4-MyD88 BLA 7.9, GRK2 inh 0.0 and ANO1 block inactive.
`Cc1nnc2n(C3CCCCC3)c(=O)c3c4c(sc3n12)CCC4` gave TLR4-MyD88 BLA 11.9.
`Cc1ccc(OCC(=O)OCC(=O)NC2CCS(=O)(=O)C2)cc1C` (stereo unspecified) gave NOD2-RIPK2 inh -9.6 and TLR9-MyD88 block -5.0.
For CCOC(=O)c1c(NC(=O)CSc2nnc(-c3c[nH]c4ccccc34)n2CCOC)sc2c1CCCC2 the results were NOD2-RIPK2 inh -2.6, TLR4-MyD88 BLA -9.4, GRK2 inh 4.0, TMEM16A act inactive, ANO1 block inactive and TLR9-MyD88 block 3.5.
For CCN(C(=O)CSc1ncnc2sc(C)c(C)c12)C1CCS(=O)(=O)C1 (stereo unspecified) the results were NOD2-RIPK2 inh -1.8, TLR4-MyD88 BLA 7.7, GRK2 inh 2.0, TMEM16A act -40.2*, ANO1 block inactive and TLR9-MyD88 block 1.7.
Screening COc1cccc2c1NC(C(=O)O)C1CC=CC21 (stereo unspecified) returned NOD2-RIPK2 inh 20.2, TLR4-MyD88 BLA -10.2, GRK2 inh 100.0*, TMEM16A act inactive, ANO1 block inactive and TLR9-MyD88 block -6.8.
For O=C(NC(C(=O)N/N=C/c1cccnc1)c1n[nH]c(=O)c2ccccc12)c1ccccc1 (stereo unspecified) the results were NOD2-RIPK2 inh -2.7, GRK2 inh 4.0, TMEM16A act -6.39*, ANO1 block inactive and TLR9-MyD88 block -4.0.
For O=C(O)C1=CCC(c2ccc(Cl)c(Cl)c2)N(S(=O)(=O)c2ccc(F)cc2)C1c1cccc(F)c1 (stereo unspecified) the results were NOD2-RIPK2 inh -18.9.
COc1ccc(OCCCC(=O)N2CCCc3ccccc32)cc1 was read as NOD2-RIPK2 inh -2.4, TLR4-MyD88 BLA 2.6, GRK2 inh 1.0, TMEM16A act -6.4*, ANO1 block inactive and TLR9-MyD88 block 0.4.
`O=C1S/C(=C\c2ccc(O)c([N+](=O)[O-])c2)C(=O)N1c1ccccc1Cl` gave NOD2-RIPK2 inh 1.2, TLR4-MyD88 BLA -3.2, GRK2 inh 4.0, TMEM16A act inactive, ANO1 block 100* and TLR9-MyD88 block 0.9.
For CCCSc1cc(NCCOC(C)=O)c([N+](=O)[O-])c2nonc12 the results were NOD2-RIPK2 inh -1.7, TLR4-MyD88 BLA -6.1, GRK2 inh 0.0, TMEM16A act inactive, ANO1 block inactive and TLR9-MyD88 block -1.1.
CCN(CC)CCNC(=O)c1ccc(NC(=O)c2cn(-c3ccccc3)nc2-c2cccs2)cc1 was read as NOD2-RIPK2 inh -11.4, TLR4-MyD88 BLA -8.6, GRK2 inh 2.0, TMEM16A act inactive, ANO1 block 25* and TLR9-MyD88 block -1.7.
CCOc1cc(/C=N/NC(=O)c2ccc(N(C)S(=O)(=O)c3ccccc3)cc2)ccc1OC was read as NOD2-RIPK2 inh -4.5, GRK2 inh 0.0, TMEM16A act inactive, ANO1 block inactive and TLR9-MyD88 block 6.1.
For COCCNC(=O)COC(=O)c1[nH]c(C)c(C(C)=O)c1C the results were NOD2-RIPK2 inh 5.0, TLR4-MyD88 BLA -10.1, GRK2 inh 1.0, TMEM16A act inactive, ANO1 block 100* and TLR9-MyD88 block 0.0.

Screening data from PubChem.
